Parameters in all cases: scale not given: direction of the effect not stated beside the values
In assay [1] the target is Protein translocase subunit SecA (Escherichia coli (strain K12)) (UniProt P10408). In words: Assay to Identify E. coli SecA ATPase Inhibitors. The class given is functional. The following applies: 30 µM.
For assay [2], the target named is T1, Ubiquitin-activating enzyme e1, putative (Leishmania donovani (strain BPK282A1)) (UniProt E9BSI1).
T1 sequence (whole entry): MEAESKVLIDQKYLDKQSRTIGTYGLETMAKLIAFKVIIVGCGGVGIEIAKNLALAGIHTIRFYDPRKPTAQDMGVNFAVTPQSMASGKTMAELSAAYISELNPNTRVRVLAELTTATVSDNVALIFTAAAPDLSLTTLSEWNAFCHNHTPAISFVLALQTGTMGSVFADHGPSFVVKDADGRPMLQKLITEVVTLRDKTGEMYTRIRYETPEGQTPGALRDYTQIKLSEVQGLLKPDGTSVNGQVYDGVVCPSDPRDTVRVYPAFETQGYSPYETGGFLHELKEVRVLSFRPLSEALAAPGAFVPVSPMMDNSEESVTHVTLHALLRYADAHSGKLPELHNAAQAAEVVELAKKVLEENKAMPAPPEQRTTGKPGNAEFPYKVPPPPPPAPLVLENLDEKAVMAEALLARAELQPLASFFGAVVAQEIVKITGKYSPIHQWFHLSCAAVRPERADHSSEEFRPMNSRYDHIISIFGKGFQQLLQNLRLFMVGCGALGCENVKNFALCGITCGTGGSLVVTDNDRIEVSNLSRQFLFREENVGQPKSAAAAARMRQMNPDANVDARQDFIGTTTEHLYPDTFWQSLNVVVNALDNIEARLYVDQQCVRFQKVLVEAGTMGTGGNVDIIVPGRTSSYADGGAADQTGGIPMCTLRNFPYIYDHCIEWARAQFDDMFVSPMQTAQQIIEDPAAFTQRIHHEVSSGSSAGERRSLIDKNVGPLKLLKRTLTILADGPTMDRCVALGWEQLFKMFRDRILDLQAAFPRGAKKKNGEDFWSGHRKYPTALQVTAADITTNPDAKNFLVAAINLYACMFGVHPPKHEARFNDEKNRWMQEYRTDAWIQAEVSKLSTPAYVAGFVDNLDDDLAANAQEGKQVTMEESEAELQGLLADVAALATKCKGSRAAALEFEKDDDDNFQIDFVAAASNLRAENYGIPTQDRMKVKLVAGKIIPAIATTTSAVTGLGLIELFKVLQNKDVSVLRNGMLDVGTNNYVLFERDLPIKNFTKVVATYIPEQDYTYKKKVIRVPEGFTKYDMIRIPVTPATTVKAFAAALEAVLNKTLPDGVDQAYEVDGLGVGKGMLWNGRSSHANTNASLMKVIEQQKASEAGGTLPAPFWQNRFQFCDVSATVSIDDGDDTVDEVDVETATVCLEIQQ
In words: Leishmania donovani Ubiquitin Activating Enzyme (LdE1). The class given is functional. Particulars: 30 µM.

The target of assay [3] is AMP-activated protein kinase, AMPK (Homo sapiens) (UniProt P54646+O43741+P54619+Q9UGJ0+Q9Y478+Q13131+Q9UGI9). In words: AMP-dependent Kinase enzyme assay. An in vitro enzyme assay that detects ADP turnover that is directly proportional to AMPK activity. This uses naive AMPK that is activated during the assay with MK-8722. The assay is classed as functional. Particulars: 30 µM.

In assay [4] the target is Sialic acid-binding Ig-like lectin 9 (Homo sapiens) (UniProt Q9Y336). In words: Hs-Siglec9 ALPHAscreen SOP 20170721. Particulars: 10 µM.
Assay [5] relates to Trypanosoma cruzi. In words: Trypanosoma cruzi phosphomannomutase and mannose-1-phosphate guanylyltransferase assay. The assay is classed as functional. The following applies: 10 µM.
Assay [6] has as its target T2, Arginase-2, mitochondrial (Homo sapiens) (UniProt P78540).
T2 sequence (whole entry): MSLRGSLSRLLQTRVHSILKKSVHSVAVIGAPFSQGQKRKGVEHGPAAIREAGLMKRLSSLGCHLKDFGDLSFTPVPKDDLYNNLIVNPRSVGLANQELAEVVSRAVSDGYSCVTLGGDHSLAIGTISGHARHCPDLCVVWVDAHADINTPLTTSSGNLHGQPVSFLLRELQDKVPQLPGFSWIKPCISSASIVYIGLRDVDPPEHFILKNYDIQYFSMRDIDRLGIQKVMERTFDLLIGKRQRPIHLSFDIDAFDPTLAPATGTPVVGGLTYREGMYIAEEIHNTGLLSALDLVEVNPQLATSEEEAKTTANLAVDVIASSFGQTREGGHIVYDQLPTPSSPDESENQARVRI
In words: in vitro enzyme assay to detect the production of urea directly proportional to the activity of Arginase II. Note: in the data most compounds retested in dose-response had high values. The class given is functional. The following applies: 33.3 µM.

Assay [7] has as its target T3, Proteasome subunit beta (Trypanosoma cruzi) (UniProt O96673).
T3 sequence (whole entry): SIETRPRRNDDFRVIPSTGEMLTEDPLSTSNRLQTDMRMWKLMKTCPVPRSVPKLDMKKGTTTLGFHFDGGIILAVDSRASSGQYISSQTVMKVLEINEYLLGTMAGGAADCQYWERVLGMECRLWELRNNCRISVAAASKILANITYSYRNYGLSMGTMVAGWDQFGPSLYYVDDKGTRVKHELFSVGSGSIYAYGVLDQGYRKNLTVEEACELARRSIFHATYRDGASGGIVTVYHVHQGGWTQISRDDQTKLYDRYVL
In words: Trypanosoma cruzi proteasome chymotrypsin-like activity (TcProtChymo) assay. Note: in the data most compounds retested in dose-response had high values. The class given is functional. The following applies: 9.37 µM.

For assay [8], the species on record is Homo sapiens. In words: To identify inhibition of the IFN signalling (Jak-Stat) pathway via expression of an eGFP reporter gene under the control of an IFN-stimulated response element (ISRE) containing MxA promoter. The following applies: 30 µM. The assay is classed as functional. (In general: Reporter assays use an easily measured gene product as a stand-in for the process of interest.)

For assay [9], the target named is T4, Tyrosyl-tRNA synthetase, putative (Trypanosoma cruzi (strain CL Brener)) (UniProt Q4DSP6).
T4 sequence (whole entry): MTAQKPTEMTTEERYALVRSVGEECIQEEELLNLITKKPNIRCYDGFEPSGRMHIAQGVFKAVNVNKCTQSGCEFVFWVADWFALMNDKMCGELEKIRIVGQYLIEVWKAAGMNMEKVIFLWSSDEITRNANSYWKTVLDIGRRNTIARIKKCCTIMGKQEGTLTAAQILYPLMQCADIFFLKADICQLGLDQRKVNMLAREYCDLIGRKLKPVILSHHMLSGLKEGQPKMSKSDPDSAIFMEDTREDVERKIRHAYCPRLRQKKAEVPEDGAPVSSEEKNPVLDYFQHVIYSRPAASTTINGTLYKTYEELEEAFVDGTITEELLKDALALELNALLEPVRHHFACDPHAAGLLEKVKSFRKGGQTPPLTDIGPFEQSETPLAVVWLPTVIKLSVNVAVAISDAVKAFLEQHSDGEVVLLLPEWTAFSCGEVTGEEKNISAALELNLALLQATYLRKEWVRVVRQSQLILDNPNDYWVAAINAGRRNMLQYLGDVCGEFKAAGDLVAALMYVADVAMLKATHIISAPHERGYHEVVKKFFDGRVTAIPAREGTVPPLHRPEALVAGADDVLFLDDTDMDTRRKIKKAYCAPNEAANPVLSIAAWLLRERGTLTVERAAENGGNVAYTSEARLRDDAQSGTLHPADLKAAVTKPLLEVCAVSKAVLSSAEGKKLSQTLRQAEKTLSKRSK
In words: Trypanosoma cruzi tyrosyl tRNA synthetase (TcYRS) _High Tyrosine SOP. Note: in the data most compounds retested in dose-response had high values. The assay is classed as functional. The following applies: 30 µM.

Assay [10] addresses T4, Tyrosyl-tRNA synthetase, putative (Trypanosoma cruzi (strain CL Brener)). In words: Trypanosoma cruzi tyrosyl tRNA synthetase (TcYRS) SOP. The class given is functional. Particulars: 30 µM.
Assay [11] has as its target Chromo domain-containing protein 1 (Saccharomyces cerevisiae (strain ATCC 204508 / S288c) (Baker's yeast)) (UniProt P32657). In words: ScCHD-1 Enzyme Inhibition Assay. Note: in the data most compounds retested in dose-response had high values. The class given is functional. Particulars: 30 µM.

Each structure is given as a SMILES string. For some assays here: Entries with a potency or affinity are not part of this list.

Results on ten compounds are retold here after ChEMBL document CHEMBL3988442, “University of Dundee, Small-Polar-MMV Screening Library” (2021).

Chromo domain-containing protein 1 (Saccharomyces cerevisiae (strain ATCC 204508 / S288c) (Baker's yeast)), sequence (P32657 whole entry, the tested form may be a part): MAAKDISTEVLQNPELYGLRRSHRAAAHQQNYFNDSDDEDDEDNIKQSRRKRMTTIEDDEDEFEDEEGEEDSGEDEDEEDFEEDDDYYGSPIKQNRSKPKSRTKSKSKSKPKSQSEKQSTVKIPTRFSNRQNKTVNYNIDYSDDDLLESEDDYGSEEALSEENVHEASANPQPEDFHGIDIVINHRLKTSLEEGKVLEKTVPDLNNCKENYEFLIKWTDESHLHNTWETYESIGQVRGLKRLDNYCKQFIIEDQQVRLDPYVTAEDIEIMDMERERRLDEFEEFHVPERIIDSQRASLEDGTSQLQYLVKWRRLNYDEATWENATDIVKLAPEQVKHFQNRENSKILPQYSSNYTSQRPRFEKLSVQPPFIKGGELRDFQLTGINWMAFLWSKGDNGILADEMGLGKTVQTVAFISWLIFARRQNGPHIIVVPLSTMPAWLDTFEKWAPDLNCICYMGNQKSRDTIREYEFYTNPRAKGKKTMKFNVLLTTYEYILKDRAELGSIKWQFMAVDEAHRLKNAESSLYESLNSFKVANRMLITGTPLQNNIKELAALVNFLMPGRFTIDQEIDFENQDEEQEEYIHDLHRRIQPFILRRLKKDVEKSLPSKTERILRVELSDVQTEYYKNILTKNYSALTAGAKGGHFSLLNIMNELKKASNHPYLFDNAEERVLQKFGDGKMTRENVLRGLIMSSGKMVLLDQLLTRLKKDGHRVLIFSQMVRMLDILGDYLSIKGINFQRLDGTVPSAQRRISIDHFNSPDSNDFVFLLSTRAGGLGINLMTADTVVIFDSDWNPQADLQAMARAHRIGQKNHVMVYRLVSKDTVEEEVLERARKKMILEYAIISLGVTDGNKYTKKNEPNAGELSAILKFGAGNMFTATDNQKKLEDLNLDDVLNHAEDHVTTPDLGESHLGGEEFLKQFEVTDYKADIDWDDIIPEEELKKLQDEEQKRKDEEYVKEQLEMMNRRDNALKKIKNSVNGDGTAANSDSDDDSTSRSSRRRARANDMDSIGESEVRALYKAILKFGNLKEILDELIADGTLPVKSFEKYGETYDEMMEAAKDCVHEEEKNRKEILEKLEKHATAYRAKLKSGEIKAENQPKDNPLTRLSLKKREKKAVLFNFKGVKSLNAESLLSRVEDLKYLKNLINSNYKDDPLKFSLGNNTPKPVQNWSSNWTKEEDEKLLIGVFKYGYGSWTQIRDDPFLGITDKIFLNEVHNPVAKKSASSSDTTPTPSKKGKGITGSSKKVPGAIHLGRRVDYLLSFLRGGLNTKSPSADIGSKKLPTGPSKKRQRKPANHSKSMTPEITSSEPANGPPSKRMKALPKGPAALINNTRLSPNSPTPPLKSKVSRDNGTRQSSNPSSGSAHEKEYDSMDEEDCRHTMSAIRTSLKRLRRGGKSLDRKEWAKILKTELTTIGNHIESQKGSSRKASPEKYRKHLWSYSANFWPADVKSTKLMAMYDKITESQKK
Protein translocase subunit SecA (Escherichia coli (strain K12)), sequence (P10408 whole entry): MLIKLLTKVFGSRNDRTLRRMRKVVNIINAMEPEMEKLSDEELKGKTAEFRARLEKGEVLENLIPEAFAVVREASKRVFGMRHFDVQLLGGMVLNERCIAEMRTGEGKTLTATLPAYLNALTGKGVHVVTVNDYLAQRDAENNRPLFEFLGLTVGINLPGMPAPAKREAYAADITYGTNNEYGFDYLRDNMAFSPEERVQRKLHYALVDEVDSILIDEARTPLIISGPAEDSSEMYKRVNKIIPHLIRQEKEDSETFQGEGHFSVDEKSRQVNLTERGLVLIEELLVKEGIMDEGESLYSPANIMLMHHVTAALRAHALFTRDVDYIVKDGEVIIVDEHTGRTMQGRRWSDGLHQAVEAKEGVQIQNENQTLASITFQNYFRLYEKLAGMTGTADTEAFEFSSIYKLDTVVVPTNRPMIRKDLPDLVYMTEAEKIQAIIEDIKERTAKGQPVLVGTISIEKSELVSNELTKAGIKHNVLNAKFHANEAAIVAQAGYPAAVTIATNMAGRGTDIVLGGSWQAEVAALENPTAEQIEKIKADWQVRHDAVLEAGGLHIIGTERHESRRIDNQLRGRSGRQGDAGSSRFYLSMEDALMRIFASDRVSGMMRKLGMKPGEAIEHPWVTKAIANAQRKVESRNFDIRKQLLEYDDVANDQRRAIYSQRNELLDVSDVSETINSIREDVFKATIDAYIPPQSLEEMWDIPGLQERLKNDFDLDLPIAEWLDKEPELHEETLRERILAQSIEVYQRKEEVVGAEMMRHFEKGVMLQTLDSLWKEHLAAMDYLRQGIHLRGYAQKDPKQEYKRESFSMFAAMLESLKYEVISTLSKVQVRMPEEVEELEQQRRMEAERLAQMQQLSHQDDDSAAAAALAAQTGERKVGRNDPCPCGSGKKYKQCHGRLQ
Sialic acid-binding Ig-like lectin 9 (Homo sapiens), sequence (Q9Y336 whole entry): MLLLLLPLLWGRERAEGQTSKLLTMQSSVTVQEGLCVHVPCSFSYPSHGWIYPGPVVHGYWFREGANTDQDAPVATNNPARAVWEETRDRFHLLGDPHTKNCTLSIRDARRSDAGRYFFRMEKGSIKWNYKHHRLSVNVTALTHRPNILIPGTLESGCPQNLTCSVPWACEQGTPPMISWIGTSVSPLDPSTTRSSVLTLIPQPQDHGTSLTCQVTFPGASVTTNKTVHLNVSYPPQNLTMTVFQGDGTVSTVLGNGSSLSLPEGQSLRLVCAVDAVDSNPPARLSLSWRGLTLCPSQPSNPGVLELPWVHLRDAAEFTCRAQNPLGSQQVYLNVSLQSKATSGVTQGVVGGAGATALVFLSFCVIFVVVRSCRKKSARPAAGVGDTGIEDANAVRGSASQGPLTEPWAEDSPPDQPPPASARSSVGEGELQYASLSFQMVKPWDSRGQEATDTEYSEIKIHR

For the compound `CNc1nc2c(s1)C(c1cccc(F)c1F)CC(=O)N2` (stereo not given), the Percent Effect in [1] is -2.38%; in assay [2], 13.2%; in assay [3], -61.3%; in [4] it was -2.61%; in assay [5] it was 0.876%; in [6], 4.73%. For the same compound, the Percent Effect was 18.9% in [7]; 7.67% in assay [8]; -11.7% in assay [9]; -13% in assay [10]; -8.74% in assay [11].
With `Cc1cccc(C(=O)N2C[C@@H]3CCN(c4cccnc4)C[C@@H]3C2)c1`, the Percent Effect is -6.42% in [1]; 2.67% in [2]; 9.98% in assay [3]; -2.65% in assay [4]; -1.38% in assay [5]; 0.233% in assay [6]. Further, the Percent Effect in assay [7] was 1.67%; in assay [8], 16.4%; in [9] it was 1.06%; in [10] it was -3.85%; in [11], -3.21%.
Turning to `CCCn1nc2c(cc1=O)CN(CCCN1CCCC1=O)CC2`, the Percent Effect in [1] was -3.62%; in assay [2] it was -2.7%; in [3], -101%; in assay [4] it was 1.97%; in [5], -2.55%; in [6] it was -1.6%. Further, the Percent Effect in assay [7] is 29.6%; in assay [8] it was 17.5%; in [9] it was 4.43%; in [10], -1.24%; in [11], -3.69%.
As for `Cc1cc(C)nc(CCNC(=O)C(c2ccc(F)cc2)N(C)C)n1` (stereo not given), the Percent Effect in assay [1] was 6.75%; in assay [2] it was 11%; in [3] it was 8.61%; in assay [4] it was 2.2%; in [5], -9.13%; in [6], -31.9%. Moreover, the Percent Effect in assay [7] is 3%; in assay [8], 48.8%; in assay [9] it was 1.04%; in assay [10], 6.17%; in assay [11] it was -6.29%.
Turning to `Cc1ccc(NC2CCN(C(=O)Cc3ccc(C#N)cc3)CC2)nn1`, the Percent Effect in assay [1] was -4.53%; in assay [2] it was 2.7%; in assay [3], -6.02%; in [4], 18.2%; in assay [5] it was 4.81%; in assay [6] it was -4.41%. Also, the Percent Effect was 3.24% in [7]; -19.9% in assay [8]; 6.4% in assay [9]; 18.5% in [10]; -10.7% in [11].
As to `CN(C)c1ncc(CN2CCC(c3nnsc3S(C)(=O)=O)CC2)cn1`, the Percent Effect in [1] is -2.31%; in [2], -1.35%; in [3], 11.6%; in assay [4] it was -0.17%; in assay [5], -3.36%; in [6] it was 0.232%. Moreover, the Percent Effect in assay [7] is 4.37%; in [8], 12.1%; in assay [9], 3.23%; in assay [10], 1.3%; in assay [11], -9.61%.
`CCn1cc(C(=O)NC2CCN(S(C)(=O)=O)CC2)c2ccccc21`: the Percent Effect in assay [1] is -3.22%; in assay [2], 16.2%; in assay [3], -3.16%; in assay [4], 22.3%; in assay [5] it was 4.01%; in [6], 0.248%. Moreover, the Percent Effect in [7] is 5.41%; in assay [8] it was 6.18%; in [9], 2.15%; in [10], 16.1%; in assay [11], -6.57%.
In the case of `Cn1ccc(-c2cc(C(=O)N3CCOCC3)c3ccccn23)n1`, the Percent Effect in [1] was 1.94%; in assay [2], 10.8%; in assay [3], 19.9%; in assay [4] it was 17.5%; in assay [5], -8.5%; in [6], 2.87%. The Percent Effect was 12.7% in [7]; 35.5% in assay [8]; -4.32% in [9]; 2.56% in [10]; -7.76% in [11].
Consider `Cc1cnn(CC2CN(CCc3ccncc3)CCO2)c1` (stereo not given), for which the Percent Effect in assay [1] is -4.16%; in assay [2] it was 5.48%; in [3], 0.214%; in [4], -1.34%; in assay [5] it was -0.783%; in assay [6] it was 3.18%. For the same compound, the Percent Effect in [7] was 4.08%; in [8] it was -14.5%; in assay [9] it was 3.23%; in [10], 5%; in assay [11], -0.563%.
Regarding `O=C1CCCN1Cc1ncn2c1CN(C(=O)c1cccc(F)c1)CCC2`, the Percent Effect is -0.833% in assay [1]; 16.2% in assay [2]; -2.98% in [3]; 12% in [4]; 3.42% in [5]; 20.6% in [6]. The Percent Effect was 13.3% in assay [7]; 17.8% in [8]; 8.6% in assay [9]; 16.1% in assay [10]; -12.8% in assay [11].
